Measurements taken from PubChem BioAssay (NCATS).
“And” between values parts separate entries of the source, which are not always exact repeats. Equal entries are not always repeated. Records with an inconclusive call do not appear. The source made the active and inactive calls. Unless noted, calls follow the shape of the dose curve; as a rule, active = well fitted curve in the direction sought with a large enough effect; inconclusive = small, poorly fitted or top-dose-only effect, or another doubt; inactive = no such curve, though single readings can be large; an effect the other way counts as inactive or inconclusive.

Legend:
[1] = Cell Viability - Hek293 (AID 427;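 active = compounds whose dose-response curve shows a full or clear partial loss of cell viability, called from curve shape rather than a numeric limit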;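 also: potency is read from the fitted curve at half-maximal effect; cells exposed to compound for 40 hours at 37 °C before reading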); settings: qHTS
Method in brief: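 AC50 values derive from Hill-modelled concentration-response of ATP-based luminescence, normalized between DMSO-only and 100 uM tamoxifen controls. Cells were exposed in complete culture medium for 40 hr at 37 °C before detection.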

[2] = Cell Viability - LYMP2-003 (AID 965); settings: LYMP2-003 lymphoblastoid cell viability; series mostly up to 92.2 µM;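 also: cells exposed to compounds for 24 h before reading; 0% = DMSO only and full effect = 92 µM tetraoctylammonium bromide; nearly all actives have a fitted effect of over 50% in size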
Method in brief: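 Human lymphoblastoid cells (2500/well) were pre-incubated 5 hr at 37 C, then exposed to compounds over a concentration range for 24 hr at 37 C. Intracellular ATP was read by CellTiter-Glo luminescence; AC50 came from Hill-equation fits.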

[3] = Cell Viability - LYMP2-009 (AID 968); settings: LYMP2-009 lymphoblastoid cell viability; series mostly up to 92.2 µM;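 also: 0% = DMSO alone and the full-kill end = tetraoctylammonium bromide at 92 µM; nearly all actives have a fitted effect of over 55% in size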
[4] = Cell Viability - LYMP2-015 (AID 971); settings: LYMP2-015 lymphoblastoid cell viability; series mostly up to 92.2 µM;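 also: 0% = DMSO only and full effect = 92 µM tetraoctylammonium bromide; nearly all actives have a fitted effect of over 55% in size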
Method in brief: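 Human lymphoblastoid cells (2500/well) in complete medium were preincubated 5 hr at 37 C, then compound-treated 24 hr at 37 C. Intracellular ATP was read by CellTiter-Glo luminescence after 30 min at room temperature; AC50 came from Hill-equation concentration-response fits.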

[5] = Cell Viability - LYMP2-017 (AID 972); settings: LYMP2-017 lymphoblastoid cell viability; series mostly up to 92.2 µM; also: % is scaled to controls: 0 for no effect and ±100 for the full control effect; nearly all actives have a fitted effect of over 55% in size
Method in brief: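 Human lymphoblastoid cells (2500/well) were seeded in complete medium, held 5 hr at 37 C, then exposed to compounds for 24 hr at 37 C. Intracellular ATP was read by CellTiter-Glo luminescence after 30 min at room temperature, with AC50 values from Hill-equation fits.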

[6] = Cell Viability - LYMP2-019 (AID 973); settings: LYMP2-019 lymphoblastoid cell line viability; series mostly up to 92.2 µM;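 also: 0% = DMSO alone and full effect = 92 µM tetraoctylammonium bromide; nearly all actives have a fitted effect of over 55% in size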
Method in brief: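 Human lymphoblastoid cells were seeded at 2500 cells/well, preincubated 5 hr at 37 C, then exposed to compounds for 24 hr at 37 C in complete medium. Intracellular ATP was measured by CellTiter-Glo luminescence; AC50 from Hill fits.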

[7] = Cell Viability - LYMP2-023 (AID 975); settings: LYMP2-023 lymphoblastoid cell viability; series mostly up to 92.2 µM
Method in brief: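 Human lymphoblastoid cells (2500/well) were preincubated 5 hr at 37 C, then exposed to compounds for 24 hr at 37 C in complete medium. Cellular ATP was read by CellTiter-Glo luminescence, and AC50 came from Hill-equation fits.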

[8] = Cell Viability - LYMP2-025 (AID 976); settings: LYMP2-025 lymphoblastoid cell viability; series mostly up to 92.2 µM;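 also: plate controls were DMSO only for no effect and tetraoctylammonium bromide control for full effect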
Method in brief: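 Human lymphoblastoid LYMP2-025 cells (2500/well) were pre-incubated 5 hr at 37 C, then treated with compounds for 24 hr at 37 C in complete medium. Viability was read as intracellular ATP by CellTiter-Glo luminescence; AC50 from Hill fits.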

[9] = Cell Viability - LYMP2-006 (AID 978); settings: LYMP2-006 lymphoblastoid cell viability, qHTS; series mostly up to 92.2 µM; also: % is scaled to controls: 0 for no effect and ±100 for the full control effect; nearly all actives have a fitted effect of over 60% in size
Method in brief: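 Human lymphoblastoid cells, 2500 per well, were preincubated 5 hr at 37 C, then exposed to compounds for 24 hr at 37 C in complete medium. Viability was read as intracellular ATP by CellTiter-Glo luminescence; AC50 from Hill-equation fits of qHTS concentration-response data.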

[10] = Cell Viability - LYMP2-007 (AID 979); settings: LYMP2-007 lymphoblastoid cell viability; series mostly up to 92.2 µM;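 also: cells exposed to compound for 24 h before reading; 0% = DMSO only and the negative end = 92 µM tetraoctylammonium bromide; nearly all actives have a fitted effect of over 60% in size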
Method in brief: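 Human lymphoblastoid cells (2500/well) were plated in complete medium, incubated 5 hr at 37 C, then exposed to compounds for 24 hr at 37 C. Intracellular ATP was read by CellTiter-Glo luminescence after 30 min at room temperature; AC50 from Hill fits.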

[11] = Cell Viability - LYMP2-008 (AID 980); settings: LYMP2-008 lymphoblastoid cell viability, qHTS; series mostly up to 92.2 µM; also: % is scaled to controls: 0 for no effect and ±100 for the full control effect; nearly all actives have a fitted effect of over 60% in size
Method in brief: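 Human lymphoblastoid cells (2500/well) were plated, held 5 hr at 37 C, then exposed to compounds for 24 hr at 37 C in complete medium. Intracellular ATP was read by CellTiter-Glo luminescence; AC50 from Hill-fitted concentration-response.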

[12] = Cell Viability - LYMP2-018 (AID 985); settings: LYMP2-018 lymphoblastoid cells, viability (qHTS); series mostly up to 92.2 µM;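 also: compound exposure lasted 24 hr at 37 °C; plate controls were DMSO only for no effect and tetraoctylammonium bromide at 92 µM for full effect; nearly all actives have a fitted effect of over 50% in size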
Method in brief: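 Human lymphoblastoid cells (2500/well) were pre-incubated 5 hr at 37 C, then exposed to compounds for 24 hr at 37 C in complete medium. Viability was read as intracellular ATP by CellTiter-Glo luminescence; AC50 values came from Hill-equation fits.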

[13] = Cell Viability - LYMP2-022 (AID 987); settings: LYMP2-022 lymphoblastoid cell viability; series mostly up to 92.2 µM
Method in brief: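 Human lymphoblastoid cells, 2500/well, preincubated 5 hr at 37 C, then exposed to compounds over a concentration range for 24 hr at 37 C in complete medium. Viability read as intracellular ATP by CellTiter-Glo luminescence after 30 min at room temperature; AC50 from Hill fits.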

[14] = Cell Viability - LYMP2-026 (AID 989); settings: LYMP2-026 lymphoblastoid cell viability, qHTS; series mostly up to 92.2 µM; also: % is scaled to controls: 0 for no effect and ±100 for the full control effect; nearly all actives have a fitted effect of over 50% in size
Method in brief: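 Human lymphoblastoid cells (2500/well) in complete medium were preincubated 5 hr at 37 C, then exposed to compounds for 24 hr at 37 C. Cellular ATP was read by CellTiter-Glo luminescence; AC50 from Hill-equation fits of concentration-response data.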

[15] = Cell Viability - LYMP1-002 - Assay at 24 hr (AID 993); settings: LYMP1-002 lymphoblastoid cells viability; series mostly up to 92.2 µM; also: % is scaled to controls: 0 for no effect and ±100 for the full control effect
Method in brief: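 Human lymphoblastoid LYMP1-002 cells, 2500/well in complete medium, were treated with compounds for 24 h at 37 C; intracellular ATP was read by CellTiter-Glo luminescence. AC50 values came from Hill-equation fits of qHTS concentration-response data.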

[16] = Cell Viability - LYMP1-002 - Assay at 40 hr (AID 994); settings: LYMP1-002 lymphoblastoid cell viability; series mostly up to 92.2 µM;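 also: 0% = DMSO only and full inhibition = 92 µM tetraoctylammonium bromide; nearly all actives have a fitted effect of over 60% in size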
Method in brief: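 Human lymphoblastoid cells, 2500/well in complete medium, were preincubated 5 hr at 37 C, then exposed to compounds for 40 hr at 37 C. Intracellular ATP was read by CellTiter-Glo luminescence after 30 min at room temperature; AC50 from Hill-equation fits.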

[17] = qHTS assay for small molecule antagonists of retinoid X receptor alpha signaling (AID 588546; active = well fitted inhibition curve with a large enough effect in the signal ratio, with a control signal flat, not every such curve was filed as active; the % refers to the signal ratio;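 also: cells stimulated with 9-cis-retinoic acid as agonist; % is scaled to controls: 0 for no effect and ±100 for the full control effect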); settings: HEK293T RXRa-UAS-bla, beta-lactamase ratio, antagonist mode; measured here: W530 green channel, cytotoxicity proxy
Method in brief: (§1)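 Beta-lactamase reporter inhibition, read as CCF4 fluorescence ratio (ex 405, em 460/530 nm) after 2 h at RT. HEK293T UAS-bla cells, 2500/well, were stimulated with 9-cis-RA at 500 or 100 nM final alongside test compound for 18 h at 37 C.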

[18] = biological target: Retinoic acid receptor RXR-alpha (Homo sapiens) (UniProt P19793); experiment: as above; settings: HEK293T RXRa-UAS-bla, beta-lactamase ratio, antagonist mode
Method in brief: as §1

[19] = biological target: Thyroid hormone receptor beta (Homo sapiens) (UniProt P10828); experiment: qHTS assay for small molecule antagonists of thyroid hormone receptor beta signaling (AID 588547; active = well fitted inhibition curve with a large enough effect in the signal ratio, with a control signal flat, not every such curve was filed as active; the % refers to the signal ratio;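 also: cells stimulated with 0.4 nM T3 agonist during compound exposure; % is scaled to controls: 0 for no effect and ±100 for the full control effect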); settings: TR-UAS-bla HEK293, beta-lactamase ratio, antagonist mode, 18 h
Method in brief: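 Inhibition of T3-driven (0.4nM final) beta-lactamase reporter activity was measured over 0.59 nM to 92 uM compound after 18 h at 37 C. The cells were GripTite HEK293 TR-UAS-bla in charcoal/dextran-stripped serum, with CCF4 ratio read-out and IC50 from Hill fits.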

[20] = qHTS assay for small molecule activators of the p53 signaling pathway (AID 651743; active = well fitted activation curve with a large enough effect in the signal ratio, not every such curve was filed as active; the % refers to the signal ratio; also: % of control where 0% means no effect); settings: HCT-116 p53RE-bla, beta-lactamase FRET ratio, 16 h; activation: stronger effect = higher value
Method in brief: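 Screen for p53 pathway agonists uses stably transfected p53RE-bla HCT-116 cells, 4,000 per well, treated 16 h at 37 C with compounds in DMSO.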

Chain of Retinoic acid receptor RXR-alpha (Homo sapiens) (P19793 whole entry, looked up): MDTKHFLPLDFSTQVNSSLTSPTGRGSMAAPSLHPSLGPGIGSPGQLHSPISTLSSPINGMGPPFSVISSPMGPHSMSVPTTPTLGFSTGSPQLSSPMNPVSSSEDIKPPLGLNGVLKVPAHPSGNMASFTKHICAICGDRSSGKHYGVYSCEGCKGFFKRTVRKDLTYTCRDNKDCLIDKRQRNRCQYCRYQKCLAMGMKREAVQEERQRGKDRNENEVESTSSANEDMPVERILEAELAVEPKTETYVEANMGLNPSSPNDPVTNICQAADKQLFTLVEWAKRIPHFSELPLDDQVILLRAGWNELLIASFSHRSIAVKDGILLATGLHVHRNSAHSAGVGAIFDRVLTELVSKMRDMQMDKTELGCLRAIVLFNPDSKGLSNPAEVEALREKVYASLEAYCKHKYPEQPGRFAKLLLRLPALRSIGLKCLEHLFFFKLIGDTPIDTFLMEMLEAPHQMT
Chain of Thyroid hormone receptor beta (Homo sapiens) (P10828 whole entry, looked up): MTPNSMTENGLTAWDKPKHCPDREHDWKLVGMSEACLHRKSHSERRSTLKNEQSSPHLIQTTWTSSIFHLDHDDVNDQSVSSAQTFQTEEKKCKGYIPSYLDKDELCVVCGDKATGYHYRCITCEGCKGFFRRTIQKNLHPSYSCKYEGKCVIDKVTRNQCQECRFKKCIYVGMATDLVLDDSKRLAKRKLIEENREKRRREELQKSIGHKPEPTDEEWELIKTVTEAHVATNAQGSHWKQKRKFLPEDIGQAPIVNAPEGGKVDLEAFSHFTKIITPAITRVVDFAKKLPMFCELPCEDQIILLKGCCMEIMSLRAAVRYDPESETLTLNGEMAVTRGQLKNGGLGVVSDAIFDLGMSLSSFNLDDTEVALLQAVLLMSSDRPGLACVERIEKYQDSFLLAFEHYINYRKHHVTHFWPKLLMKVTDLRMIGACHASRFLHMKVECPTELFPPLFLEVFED

CC(C)(C)OOC(C)(C)C
inactive: Potency [1] > 92 µM | Potency [2] | Potency [3] | Potency [4] | Potency [5] | Potency [6] | Potency [7] | Potency [8] | Potency [9] | Potency [10] | Potency [11] | Potency [12] | Potency [13] | Potency [14] | Potency [15] | Potency [16] | max response [18] 11.6% | activity change % (negative = inhibition) [19] -4.91% | activation [20] -4.97%
-12.4%: max response [17]

Cc1ccc2ccccc2c1
inactive: Potency [1] > 92 µM | Potency [2] | Potency [3] | Potency [4] | Potency [5] | Potency [6] | Potency [7] | Potency [8] | Potency [9] | Potency [10] | Potency [11] | Potency [12] | Potency [13] | Potency [14] | Potency [15] | Potency [16] | max response [18] -9.3% | activity change % (negative = inhibition) [19] 0.181% | activation [20] -0.481%
-12.4%: max response [17]

CC(C)(C)OO
-3.93% and -2.51%: max response [17]
inactive: Potency [1] > 92 µM | Potency [2] | Potency [3] | Potency [4] | Potency [5] | Potency [6] | Potency [7] | Potency [8] | Potency [9] | Potency [10] | Potency [11] | Potency [12] | Potency [13] | Potency [14] | Potency [15] | Potency [16] | max response [18] 34% and 10.1% | activity change % (negative = inhibition) [19] 4.81% and -2.74% | activation [20] 0.296%

O=C=NC1CCCCC1
-7.8% and -5.15%: max response [17]
inactive: Potency [1] > 92 µM | Potency [2] | Potency [3] | Potency [4] | Potency [5] | Potency [6] | Potency [7] | Potency [8] | Potency [9] | Potency [10] | Potency [11] | Potency [12] | Potency [13] | Potency [14] | Potency [15] | Potency [16] | max response [18] 12.3% and -18.1% | activity change % (negative = inhibition) [19] -8.25% and 2.05% | activation [20] -1.8% and -1.61%

Cc1ccccc1N
-2.57%: max response [17]
inactive: Potency [1] > 92 µM | Potency [2] | Potency [3] | Potency [4] | Potency [5] | Potency [6] | Potency [7] | Potency [8] | Potency [9] | Potency [10] | Potency [11] | Potency [12] | Potency [13] | Potency [14] | Potency [15] | Potency [16] | max response [18] 13.9% | activity change % (negative = inhibition) [19] 0.476% and 3.77% | activation [20] -1.62% and -3.19%

COc1ccc(C=O)cc1OC
inactive: Potency [1] > 92 µM | Potency [2] | Potency [3] | Potency [4] | Potency [5] | Potency [6] | Potency [7] | Potency [8] | Potency [9] | Potency [10] | Potency [11] | Potency [12] | Potency [13] | Potency [14] | Potency [15] | Potency [16] | max response [18] -9.7% and -21.1% | activity change % (negative = inhibition) [19] 2.18% and 12.7% | activation [20] -1.53% and 0.661%
-5.56% and -4.77%: max response [17]

C=C(C)C(=O)OCC1CO1 (centres undefined)
-2.75%: max response [17]
inactive: Potency [1] > 92 µM | Potency [2] | Potency [3] | Potency [4] | Potency [5] | Potency [6] | Potency [7] | Potency [8] | Potency [9] | Potency [10] | Potency [11] | Potency [12] | Potency [13] | Potency [14] | Potency [15] | Potency [16] | max response [18] 4.24% | activity change % (negative = inhibition) [19] 6.72% | activation [20] -0.637%

c1ccc2c(c1)CCCC2
inactive: Potency [1] > 92 µM | Potency [2] | Potency [3] | Potency [4] | Potency [5] | Potency [6] | Potency [7] | Potency [8] | Potency [9] | Potency [10] | Potency [11] | Potency [12] | Potency [13] | Potency [14] | Potency [15] | Potency [16] | max response [18] 7.45% | activity change % (negative = inhibition) [19] 3.81% | activation [20] 2.11%
-8.06%: max response [17]

C=CC(=O)OCC
inactive: Potency [1] > 92 µM | Potency [2] | Potency [3] | Potency [4] | Potency [5] | Potency [6] | Potency [7] | Potency [8] | Potency [9] | Potency [10] | Potency [11] | Potency [12] | Potency [13] | Potency [14] | Potency [15] | Potency [16] | max response [18] 4.16% | activity change % (negative = inhibition) [19] -5%
-8.36%: max response [17]

O=NN(c1ccccc1)c1ccccc1
-5.84% and -1.3%: max response [17]
inactive: Potency [1] > 92 µM | Potency [2] | Potency [3] | Potency [4] | Potency [5] | Potency [6] | Potency [7] | Potency [8] | Potency [9] | Potency [10] | Potency [11] | Potency [12] | Potency [13] | Potency [14] | Potency [15] | Potency [16] | max response [18] -2.47% and 4.6% | activity change % (negative = inhibition) [19] -20.2% and 4.93% | activation [20] -0.087% and -2.72%

OCC1CO1 (centres undefined)
2.41% and -5.17%: max response [17]
inactive: Potency [1] > 92 µM | Potency [2] | Potency [3] | Potency [4] | Potency [5] | Potency [6] | Potency [7] | Potency [8] | Potency [9] | Potency [10] | Potency [11] | Potency [12] | Potency [13] | Potency [14] | Potency [15] | Potency [16] | max response [18] 13.7% and -0.419% | activity change % (negative = inhibition) [19] -4.57% and 15.9% | activation [20] -2.94% and 1.37%
